SMILES strings stand for the structures. Screen size: about 320,000 compounds; about 210 (0.066%) were called active.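 Rule for the calls: active = GFP response relative to DMSO above a set limit, near the screen mean plus 3 SD (cut at about 150% in these data); inconclusive = Fewer than 70 cells measured for a yeast strain; inactive = the rest.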 The full list was thinned out, with actives kept by preference.

The experiment is described as follows: modulators of CIT2-GFP expression in yeast, primary screen, S. cerevisiae, GFP fusion, multiplex flow cytometry, MLPCN library (AID 2029).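 Note: ratio of well median GFP fluorescence to mean of DMSO wells on the plate.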 The following applies: S. cerevisiae CIT2-GFP strain, 3 h, at 10 µM, stronger effect = higher value, 100 means same as DMSO wells. For orientation: Flow cytometry measures light scatter and fluorescence of single cells or particles in a stream.
Regarding `Cc1cccc(CSc2ccc(-c3cccs3)nn2)c1`, the GFP response vs DMSO is 87.4% (inactive).

For the compound `CCc1nc2cccnc2n1-c1ccc(C(=O)O)cc1`, the GFP response vs DMSO was 102% (inactive).

As for `CS(=O)(=O)N1CCN=C1SCc1ccc(F)cc1`, the GFP response vs DMSO was 102% (inactive).

For `CC(OC(=O)CNC(=O)c1ccco1)C(=O)Nc1ccc(Cl)cn1` (stereo not given), the GFP response vs DMSO is 98.1% (inactive).

`COCC(C)n1c(SCC(=O)NC2CCCCC2C)nc2ccccc2c1=O` (stereo not given): the GFP response vs DMSO was 101% (inactive).

Turning to `O=C(CN1CCOCC1)N1CCCc2c1c(=O)oc1ccc(OCc3ccccc3)cc21`, the GFP response vs DMSO is 99% (inactive).

On to `COc1ccccc1N1CCN(CC(=O)Nc2ccnn2C2CCCC2)CC1`, for which the GFP response vs DMSO is 98.2% (inactive).

On to `O=C(NCc1cc(F)cc(C(F)(F)F)c1)C1CCC(=O)N(C2CCCC2)C1` (stereo not given), for which the GFP response vs DMSO was 98.4% (inactive).

As for `CCOC(=O)/C=c1\s/c(=C\c2ccc(C#N)cc2)c(=O)n1CC(=O)Nc1cccc(C)c1C`, the GFP response vs DMSO is 97.6% (inactive).

For the compound `CCOc1ccc(OCC)c(NC(=O)CSc2nnc(Cn3cnc4ccccc43)n2C)c1`, the GFP response vs DMSO was 99% (inactive).

With `C/C=C/c1ccc(OCC(O)CN2CCCCCCC2)c(OC)c1` (stereo not given), the GFP response vs DMSO was 101% (inactive).

Take `CC(C)Oc1ccc(CCc2n[nH]c(=S)n2Cc2ccccc2)cc1`: the GFP response vs DMSO is 98.5% (inactive).

As to `O=C(COC(=O)C12CC3CC(CC(O)(C3)C1)C2)NC12CC3CC(CC(C3)C1)C2`, the GFP response vs DMSO is 88.4% (inactive).

For the compound `CC(=O)NS(=O)(=O)c1ccc2c(c1)Cc1cc(S(=O)(=O)NC(C)=O)ccc1-2`, the GFP response vs DMSO was 99.9% (inactive).

In the case of `COC(=O)C1=C(C)N(Cc2ccccc2)C(=NCCCOC(C)C)N[C@H]1c1ccccc1`, the GFP response vs DMSO is 69.2% (inactive).

For `O=C(c1ccc(F)cc1)c1cn(Cc2ccc(F)cc2)c2cc3c(cc2c1=O)OCCO3`, the GFP response vs DMSO was 97% (inactive).

For `O=C(NCC1CCCO1)c1ccccc1-c1nc(-c2ccccc2Cl)no1` (stereo not given), the GFP response vs DMSO is 77% (inactive).

As for `CCCCC[C@@H]1C=C(C(=O)O)[C@H](c2ccc(C#N)cc2)N1S(=O)(=O)c1ccc(C)cc1`, the GFP response vs DMSO is 88.2% (inactive).

Regarding `CCn1c(=O)c([N+](=O)[O-])c(NCc2ccc3c(c2)OCO3)c2ccccc21`, the GFP response vs DMSO was 88.2% (inactive).

Turning to `CC1=C2C(=O)OC(c3ccoc3)C2(C)CCC1` (stereo not given), the GFP response vs DMSO is 103% (inactive).

Turning to `Cc1nc(-c2ccc(F)cc2)c(CC(=O)Nc2cc(S(=O)(=O)N3CCCCC3)ccc2C)s1`, the GFP response vs DMSO is 99.9% (inactive).

Take `C/C(=N\NC(=O)c1cc2c(s1)CCC(C)C2)c1cccnc1` (stereo not given): the GFP response vs DMSO was 104% (inactive).

Take `CC(=O)c1ccc(S(=O)(=O)NCc2nnnn2-c2ccccc2)cc1`: the GFP response vs DMSO is 108% (inactive).

In the case of `CC(=O)N(CCCN(C)C)c1nc2ccc(C)cc2s1`, the GFP response vs DMSO is 111% (inactive).

As for `CCC(=C/c1sc2ccc3ccccc3c2[n+]1C)/C=C1\Sc2ccc3ccccc3c2N1C`, the GFP response vs DMSO was 189% (active).

For `CC(Oc1ccc(Cl)cc1)c1ccnn1S(C)(=O)=O` (stereo not given), the GFP response vs DMSO is 88.9% (inactive).

On to `O=C(NN1C(=O)C2CCCCC2C1=O)c1ccco1` (stereo not given), for which the GFP response vs DMSO was 104% (inactive).

`NC(=O)c1ncc(C(F)(F)F)cc1Oc1ccc(F)cc1`: the GFP response vs DMSO was 99.4% (inactive).

As to `Cc1noc(C)c1CSc1nc2cc(S(=O)(=O)N3CCOCC3)ccc2o1`, the GFP response vs DMSO is 111% (inactive).

`Cc1cccc(C)c1NC(=O)C(Cl)C(=O)c1ccccc1` (stereo not given): the GFP response vs DMSO was 87.7% (inactive).

Consider `CC1CCCCC1NC(=O)COc1ccc(C#N)cc1` (stereo not given), for which the GFP response vs DMSO was 100% (inactive).

As for `NC(=O)NC(=O)C(OC(=O)CCNS(=O)(=O)c1ccccc1)c1ccccc1` (stereo not given), the GFP response vs DMSO is 115% (inactive).

`O=C(Oc1cccc(C(=S)N2CCOCC2)c1)c1cccc(Cl)c1`: the GFP response vs DMSO is 94.4% (inactive).

`Cc1ccc(S(=O)(=O)c2nnn3c2nc(N2CCN(c4ccccn4)CC2)c2ccccc23)cc1`: the GFP response vs DMSO is 94.5% (inactive).

With `CC(C)NC(=O)C(c1ccc(F)cc1)N(C(=O)CCC(=O)Nc1ccccn1)c1ccccc1F` (stereo not given), the GFP response vs DMSO was 88.4% (inactive).

With `CN(Cc1ccccc1)C(=O)C(=O)c1cn(CC(=O)N2CCCC2)c2ccccc12`, the GFP response vs DMSO is 154% (active).

For `O=C(NC(=S)NC1CCS(=O)(=O)C1)c1cccc([N+](=O)[O-])c1` (stereo not given), the GFP response vs DMSO was 155% (active).

With `Cc1ccc2nc(N(CCN(C)C)C(=O)C3=COCCO3)sc2c1`, the GFP response vs DMSO was 161% (active).

Take `O=C(NNc1cc(Cl)ccc1Cl)c1cccnc1Cl`: the GFP response vs DMSO is 107% (inactive).

For `N#Cc1nc(N)nc(N(c2ccccc2)c2ccccc2)n1`, the GFP response vs DMSO is 113% (inactive).

For `Cc1cc(C(=O)CC#N)c(C)n1-c1c(C)n(C)n(-c2ccccc2)c1=O`, the GFP response vs DMSO is 92.1% (inactive).

`Cc1noc(NS(=O)(=O)c2ccc(N3CC(O)=C(c4ccccc4)C3=N)cc2)c1C`: the GFP response vs DMSO was 103% (inactive).

Consider `Cc1ccc(C(=O)Nc2ccn(C)n2)cc1`, for which the GFP response vs DMSO was 109% (inactive).

Consider `CC1Cc2ccccc2N1CC(=O)Nc1ccc2c(c1)OC(F)(F)O2` (stereo not given), for which the GFP response vs DMSO was 82.8% (inactive).

For the compound `Cc1c(NC(=O)CSCc2ccccc2)cccc1C(=O)O`, the GFP response vs DMSO was 106% (inactive).

Turning to `COc1ccc(CCNC(=O)C(=O)Nc2ccc3nc4n(c(=O)c3c2)CCCCC4)cc1OC`, the GFP response vs DMSO was 96.1% (inactive).

Consider `COc1ccc(C(=O)N2CCCCC2C(=O)Nc2ccc(-n3nc(C)cc3C)cc2)o1` (stereo not given), for which the GFP response vs DMSO was 109% (inactive).

Consider `O=C(c1ccc2ccccc2n1)N1CCN(c2ccccc2Cl)CC1`, for which the GFP response vs DMSO was 94.9% (inactive).

For `CC(=O)Nc1ccc(Nc2nc3c(S(=O)(=O)c4ccc(C)c(C)c4)nnn3c3ccccc23)cc1`, the GFP response vs DMSO is 106% (inactive).

Consider `CC1(C)CC(=O)C=C(N2CCOCC2)C1`, for which the GFP response vs DMSO was 93.2% (inactive).

`COc1ccc(/C=N/NC(=O)C(C)N(c2ccc(OC)cc2)S(C)(=O)=O)cc1` (stereo not given): the GFP response vs DMSO was 109% (inactive).

`Nc1ccc(C(=O)OCC(=O)NC2CCS(=O)(=O)C2)cc1[N+](=O)[O-]` (stereo not given): the GFP response vs DMSO is 91.7% (inactive).

As to `CC(=O)Nc1ccc(S(=O)(=O)Nc2ccc(-c3ccc4nnc(C)n4n3)cc2)cc1`, the GFP response vs DMSO was 102% (inactive).

On to `CCCc1nn(C)c2c(=O)[nH]c(-c3cc(S(N)(=O)=O)ccc3OCC)nc12`, for which the GFP response vs DMSO was 96% (inactive).

With `CC(=O)Nc1ccc(NC(=O)C(C)n2c3ccccc3c3nc(=O)cc(C)n32)cc1` (stereo not given), the GFP response vs DMSO was 109% (inactive).

Take `Cc1ccc2nc(-c3ccc(NC(=O)CN(C)S(=O)(=O)c4ccccc4)cc3)sc2c1`: the GFP response vs DMSO was 111% (inactive).

Turning to `COc1ccccc1N(CC(=O)NC1CCCC1)C(=O)C1(C)CC(=O)N=C2C=CC(C)=CN21` (stereo not given), the GFP response vs DMSO is 104% (inactive).

Regarding `O=C(NCCCn1ccnc1)/C(=C\c1ccccc1F)NC(=O)c1ccccc1`, the GFP response vs DMSO was 93.1% (inactive).

On to `COc1cccc(NC(=O)CN(C)C(=O)c2cc(C3CC3)nn2-c2ccccc2)c1`, for which the GFP response vs DMSO was 106% (inactive).

As to `O=C(O)CC(SCC(=O)Nc1ccc(Br)cc1)C(=O)O` (stereo not given), the GFP response vs DMSO is 101% (inactive).

For `Cc1cc(C(=O)COc2ccccc2Cl)c(C)n1C1CC1`, the GFP response vs DMSO was 80.4% (inactive).

In the case of `CN(CC(=O)Nc1ccc(C(N)=O)cc1)S(=O)(=O)c1ccc2c(c1)OCCO2`, the GFP response vs DMSO is 110% (inactive).

Take `COc1ccc(NC(=O)CC(NC(C)c2ccccc2)C(=O)O)cc1` (stereo not given): the GFP response vs DMSO is 101% (inactive).

As to `CCc1n[nH]c(=S)n1/N=C/c1c[nH]c2ccc(Br)cc12`, the GFP response vs DMSO was 106% (inactive).

With `O=C(N/C(=C\c1ccc(O)cc1)C(=O)N1CCCCC1)c1ccccc1`, the GFP response vs DMSO was 108% (inactive).

On to `COc1ccc(CNS(=O)(=O)c2cc(-c3cc(C)no3)ccc2C(C)C)cc1`, for which the GFP response vs DMSO was 95.4% (inactive).

In the case of `CNc1nc(SC)nc(N(C#N)CC(=O)OC)n1`, the GFP response vs DMSO was 104% (inactive).

As for `COc1ccc(C(=O)COC(=O)c2c(C)noc2C)cc1Cl`, the GFP response vs DMSO is 98.9% (inactive).

For `Cc1cc(C)cc(NC(=O)C2CCCN(S(=O)(=O)c3ccc4[nH]c(=O)ccc4c3)C2)c1` (stereo not given), the GFP response vs DMSO was 98.8% (inactive).

Regarding `Cc1cccc(NS(=O)(=O)c2ccc(C)c(C(=O)NCc3cccnc3)c2)c1`, the GFP response vs DMSO is 107% (inactive).

Take `CC1CC1C(=O)OCC(=O)c1c(N)n(C)c(=O)n(C)c1=O` (stereo not given): the GFP response vs DMSO is 97.2% (inactive).

In the case of `CCC(C)(C)NC(=O)CN(C(=O)CCC(=O)Nc1nccs1)c1ccc2c(c1)OCO2`, the GFP response vs DMSO is 109% (inactive).

On to `CCCCCc1nnc(NC(=O)c2ccc(=O)n(C)n2)s1`, for which the GFP response vs DMSO is 113% (inactive).

In the case of `CCOC(=O)c1c(CN(C)C)n(-c2ccccc2)c2cc(Br)c(O)cc12`, the GFP response vs DMSO was 101% (inactive).

As to `Cc1cc(C)cc(NS(=O)(=O)c2ccc(Oc3ncc(C(F)(F)F)cc3Cl)cc2)c1`, the GFP response vs DMSO was 99.4% (inactive).

As for `CSCCC(NS(=O)(=O)c1ccc(C)cc1)C(=O)N1CCCC1` (stereo not given), the GFP response vs DMSO is 90.1% (inactive).

On to `CCc1ccc(S(=O)(=O)N/N=C\c2ccc([N+](=O)[O-])o2)cc1`, for which the GFP response vs DMSO was 91.7% (inactive).

In the case of `Cc1ccccc1OC(=O)Cn1c(C(F)(F)F)nc2ccccc21`, the GFP response vs DMSO is 84.2% (inactive).

As to `O=c1[nH]c(CN2CCN(S(=O)(=O)c3ccc4c(c3)OCCO4)CC2)nc2sc3c(c12)CCCC3`, the GFP response vs DMSO is 101% (inactive).

On to `C/C(CCC(=O)OC[C@H]1O[C@H](C#Cc2ccccc2)C=C[C@@H]1Oc1ccc(C)cc1)=N\OC[C@@H](O)[C@H]1O[C@@H]2OC(C)(C)O[C@@H]2[C@H]1O`, for which the GFP response vs DMSO is 109% (inactive).

As for `CC(C)Oc1ccc(/C=N/NC(=O)c2nnn(-c3nonc3N)c2CN(C)C2CCCCC2)cc1`, the GFP response vs DMSO was 99.5% (inactive).

With `O=C(COC(=O)c1cc(S(=O)(=O)N2CCOCC2)ccc1Cl)NCCc1ccccc1`, the GFP response vs DMSO is 98.2% (inactive).

`CCN1/C(=C\c2ccc3ccccc3[n+]2CC)Sc2cc(C)ccc21`: the GFP response vs DMSO was 1560% [may fluoresce green] (active).

Consider `CC1(C)C2CC=C(/C=N/NC(=O)C3CC3)C1C2` (stereo not given), for which the GFP response vs DMSO was 91.7% (inactive).

Consider `COc1ccc(CN2CC[C@H]3C=CC[C@@H](C(=O)N4CCOCC4)[C@H]3C2=O)cc1OC`, for which the GFP response vs DMSO was 99.2% (inactive).

As to `N#Cc1cccc(NC(=O)CN2CCCCCC2)c1`, the GFP response vs DMSO was 100% (inactive).

In the case of `Cc1cc(C)cc(NS(=O)(=O)Cc2ccccc2)c1`, the GFP response vs DMSO was 103% (inactive).

With `Cc1ccc(NC(=O)C(CC(=O)O)C2CCCO2)c(C)c1` (stereo not given), the GFP response vs DMSO is 98.9% (inactive).

Consider `CC(C)C(NC(=O)C1CCC(C(C)(C)C)CC1)C(=O)NCCCN1CCCCC1` (stereo not given), for which the GFP response vs DMSO was 94.8% (inactive).

Regarding `O=C(O)C1CCN(C(=O)c2cc(F)cc3c2OCOC3)CC1`, the GFP response vs DMSO is 109% (inactive).

The values above are taken from PubChem BioAssay AID2029 (NMMLSC, 2009).
